Experimental findings from PubChem BioAssay (EPA / NIEHS) are described below.

Activity calls are given as the source filed them. Rule for the calls: active = hit-call score of the fitted dose curve at least 0.9, where 1 is the maximum; inactive = score below 0.9.

Holding throughout (conditions): mRNA level, 48 h; actives raise or lower the signal
Read-out in assay [1]: Apolipoprotein A-V (APOA5) gene, APOA5 (gene 116519)
Nature of the assay: LTEA_HepaRG_APOA5: Life Technologies and Expression Analysis (LTEA) Assay for Apolipoprotein A-V (APOA5) gene using HepaRG (AID 2283474). In short, it runs like this: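 Differentiated HepaRG cells in serum-free induction medium, exposed 48 h in duplicate to eight half-log concentrations topping at 100 uM (0.5% DMSO). APOA5 mRNA by Fluidigm TaqMan qRT-PCR, normalized to ACTB, GAPDH and POLR2A; bidirectional fit versus DMSO.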

Read-out in assay [2]: Apoptosis regulator Bcl-2 (Homo sapiens) (UniProt P10415)
In words: LTEA_HepaRG_BCL2: Life Technologies and Expression Analysis (LTEA) Assay for Bcl-2 gene using HepaRG (AID 2283475). In short, it runs like this: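 Each chemical was tested in duplicate on HepaRG cultures held in serum-free induction medium for 48 h, highest concentration 100 uM with half-log dilutions. Transcript levels came from multiplexed qRT-PCR, normalised to housekeeping genes; activity was scored in either direction relative to DMSO.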

Read-out in assay [3]: Bcl-2 (BID) gene, BID (gene 637)
Nature of the assay: LTEA_HepaRG_BID: Life Technologies and Expression Analysis (LTEA) Assay for Bcl-2 (BID) gene using HepaRG (AID 2283476). In outline:
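Assay used HepaRG hepatic cells treated 48 h in serum-free medium with half-log dilutions from 100 uM. Endpoint: BID mRNA, qRT-PCR, normalized to ACTB/GAPDH/POLR2A.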

Read-out in assay [4]: Caspase-3 (Homo sapiens) (UniProt P42574)
Nature of the assay: LTEA_HepaRG_CASP3: Life Technologies and Expression Analysis (LTEA) Assay for cysteine-aspartic acid protease (CASP3) using HepaRG (AID 2283477). In outline:
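Differentiated HepaRG cells, plated 48 h, were treated in duplicate in serum-free induction medium for 48 h with eight half-log concentrations up to 100 uM in 0.5% DMSO. CASP3 mRNA measured by qRT-PCR, normalized to ACTB, GAPDH, POLR2A.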

Read-out in assay [5]: Cytochrome P450 (CYP24A1), CYP24A1 (gene 1591)
Nature of the assay: LTEA_HepaRG_CYP24A1: Life Technologies and Expression Analysis (LTEA) Assay for Cytochrome P450 (CYP24A1) using HepaRG (AID 2283478). In outline:
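HepaRG cells plated 48 h, then exposed in duplicate in serum-free induction medium for 48 h to 8-point half-log series from 100 uM in 0.5% DMSO. CYP24A1 mRNA by Fluidigm qRT-PCR, normalized to ACTB, GAPDH, POLR2A; bidirectional fit versus DMSO.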

Read-out in assay [6]: Cytochrome P450 (CYP1A2), CYP1A2 (gene 1544)
Nature of the assay: LTEA_HepaRG_CYP1A2: Life Technologies and Expression Analysis (LTEA) Assay for Cytochrome P450 (CYP1A2) using HepaRG (AID 2283479). In short, it runs like this:
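Differentiated human HepaRG cells in serum-free induction medium exposed 48 hours in duplicate to 8 half-log concentrations from 100 uM, 0.5% DMSO. CYP1A2 mRNA quantified by qRT-PCR, normalized to ACTB, GAPDH and POLR2A; bidirectional fitting versus DMSO.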

Read-out in assay [7]: cysteine-aspartic acid protease (CASP8), CASP8 (gene 841)
Nature of the assay: LTEA_HepaRG_CASP8: Life Technologies and Expression Analysis (LTEA) Assay for cysteine-aspartic acid protease (CASP8) using HepaRG (AID 2283480). In outline:
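qRT-PCR readout of CASP8 mRNA, normalized to three housekeeping genes, after 48 h chemical exposure of HepaRG cells; 8-point half-log series, top 100 uM, 0.5% DMSO vehicle. Bidirectional curve fitting against DMSO baseline.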

Read-out in assay [8]: Cytochrome P450 (CYP2B6), CYP2B6 (gene 1555)
In words: LTEA_HepaRG_CYP2B6: Life Technologies and Expression Analysis (LTEA) Assay for Cytochrome P450 (CYP2B6) using HepaRG (AID 2283481). In outline:
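Differentiated human HepaRG cells in serum-free induction medium, dosed in duplicate for 48 h over 8 half-log concentrations topping at 100 uM (0.5% DMSO). CYP2B6 mRNA measured by TaqMan qRT-PCR, normalized to ACTB, GAPDH, POLR2A; bidirectional fit versus DMSO.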

Read-out in assay [9]: Cytochrome P450 2C19 (Homo sapiens) (UniProt P33261)
Nature of the assay: LTEA_HepaRG_CYP2C19: Life Technologies and Expression Analysis (LTEA) Assay for CYP2C19 using HepaRG (AID 2283482). In short, it runs like this:
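Differentiated HepaRG cells in serum-free induction medium exposed 48 h in duplicate, 8 concentrations from 100 uM by half-log steps in 0.5% DMSO. CYP2C19 mRNA measured by TaqMan qRT-PCR, normalized to ACTB, GAPDH, POLR2A. Bidirectional fit versus DMSO.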

Read-out in assay [10]: CYP2C8 (gene 1558)
Nature of the assay: LTEA_HepaRG_CYP2C8: Life Technologies and Expression Analysis (LTEA) Assay for CYP2C8 using HepaRG (AID 2283483). In short, it runs like this:
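HepaRG (human liver line), 48 h chemical exposure, 8-pt half-log series from 100 uM, 0.5% DMSO vehicle. Readout: CYP2C8 transcript by qRT-PCR, housekeeping-normalized. Bidirectional fit vs DMSO baseline.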

Read-out in assay [11]: CYP2C9 (gene 1559)
In words: LTEA_HepaRG_CYP2C9: Life Technologies and Expression Analysis (LTEA) Assay for CYP2C9 using HepaRG (AID 2283484). In outline:
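HepaRG, 48 h dosing, 8-pt half-log series, top 100 uM, 0.5% DMSO vehicle. Read-out: CYP2C9 transcript by TaqMan qRT-PCR, housekeeping-normalized (ACTB/GAPDH/POLR2A). Gain or loss fitted vs DMSO baseline.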

Read-out in assay [12]: CYP2E1 (gene 1571)
In words: LTEA_HepaRG_CYP2E1: Life Technologies and Expression Analysis (LTEA) Assay for CYP2E1 using HepaRG (AID 2283485). In short, it runs like this: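 Assay uses 48 h exposure of HepaRG hepatic cells, eight concentrations to 100 uM. Expression of CYP2E1 is quantified by TaqMan qRT-PCR with ACTB, GAPDH and POLR2A normalization; curves fitted in both directions relative to vehicle.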

Read-out in assay [13]: CYP4A11 (gene 1579)
Nature of the assay: LTEA_HepaRG_CYP4A11: Life Technologies and Expression Analysis (LTEA) Assay for CYP4A11 using HepaRG (AID 2283486). In short, it runs like this:
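Differentiated HepaRG cells, 48 h after plating, exposed in duplicate for 48 h to 8 half-log concentrations up to 100 uM in 0.5% DMSO in serum-free induction medium. CYP4A11 mRNA measured by TaqMan qRT-PCR, normalized to ACTB, GAPDH and POLR2A.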

Read-out in assay [14]: Cytochrome P450 3A4 (Homo sapiens) (UniProt P08684)
In words: LTEA_HepaRG_CYP3A4: Life Technologies and Expression Analysis (LTEA) Assay for CYP3A4 using HepaRG (AID 2283487). In outline:
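Differentiated HepaRG cells, plated 48 h, then dosed 48 h in serum-free induction medium with 0.5% DMSO, 8 half-log concentrations up to 100 uM, duplicate. CYP3A4 mRNA by qRT-PCR, normalized to ACTB/GAPDH/POLR2A; bidirectional fit versus DMSO.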

Read-out in assay [15]: DNA damage-inducible transcript 3 (DDIT3), DDIT3 (gene 1649)
In words: LTEA_HepaRG_DDIT3: Life Technologies and Expression Analysis (LTEA) Assay for DNA damage-inducible transcript 3 (DDIT3) using HepaRG (AID 2283488). In outline:
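Eight-point concentration-response (100 uM highest, half-log dilutions) in HepaRG, 48 h, duplicate wells. Endpoint: qRT-PCR mRNA, normalized (ACTB, GAPDH, POLR2A), bidirectional fitting with DMSO as baseline.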

Read-out in assay [16]: Pro-epidermal growth factor (Homo sapiens) (UniProt P01133)
Nature of the assay: LTEA_HepaRG_EGF: Life Technologies and Expression Analysis (LTEA) Assay for Epidermal growth factor (EGF) using HepaRG (AID 2283489). In short, it runs like this:
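HepaRG cells (~100,000/well, 48 h pre-culture) exposed in duplicate for 48 h in serum-free induction medium to 8 half-log concentrations up to 100 uM in 0.5% DMSO. EGF mRNA by qRT-PCR, normalized to ACTB/GAPDH/POLR2A; bidirectional fit versus DMSO.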

Read-out in assay [17]: Early growth response protein 1 (EGR1) transcription factor, EGR1 (gene 1958)
In words: LTEA_HepaRG_EGR1: Life Technologies and Expression Analysis (LTEA) Assay for Early growth response protein 1 (EGR1) transcription factor using HepaRG (AID 2283490). In short, it runs like this:
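HepaRG, 48 h exposure, 8-pt half-log series from 100 uM, 0.5% DMSO vehicle; EGR1 transcript by TaqMan qRT-PCR (Fluidigm array), housekeeping-normalized; bidirectional fit relative to DMSO baseline.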

Read-out in assay [18]: Ezrin (EZR), EZR (gene 7430)
Nature of the assay: LTEA_HepaRG_EZR: Life Technologies and Expression Analysis (LTEA) Assay for Ezrin (EZR) using HepaRG (AID 2283491). In outline: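 EZR transcript levels came from Fluidigm qRT-PCR and were normalized to three housekeeping genes after 48 h chemical exposure of HepaRG cells. Dosing used an 8-point half-log series with a 100 uM top concentration in 0.5% DMSO, tested in duplicate; both directions were fitted versus vehicle.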

Read-out in assay [19]: Cytochrome P450 3A7 (Homo sapiens) (UniProt P24462)
In words: LTEA_HepaRG_CYP3A7: Life Technologies and Expression Analysis (LTEA) Assay for CYP3A7 using HepaRG (AID 2283492). In short, it runs like this:
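Differentiated HepaRG cells in serum-free induction medium exposed 48 h in duplicate to 8-point half-log series from 100 uM top in 0.5% DMSO. CYP3A7 mRNA by qRT-PCR, normalized to ACTB/GAPDH/POLR2A, bidirectional fit versus DMSO.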

Broadly, the AC50 is the concentration at which the activity in the assay is half-maximal.

Cytochrome P450 3A4 (Homo sapiens), sequence (P08684 whole entry, looked up): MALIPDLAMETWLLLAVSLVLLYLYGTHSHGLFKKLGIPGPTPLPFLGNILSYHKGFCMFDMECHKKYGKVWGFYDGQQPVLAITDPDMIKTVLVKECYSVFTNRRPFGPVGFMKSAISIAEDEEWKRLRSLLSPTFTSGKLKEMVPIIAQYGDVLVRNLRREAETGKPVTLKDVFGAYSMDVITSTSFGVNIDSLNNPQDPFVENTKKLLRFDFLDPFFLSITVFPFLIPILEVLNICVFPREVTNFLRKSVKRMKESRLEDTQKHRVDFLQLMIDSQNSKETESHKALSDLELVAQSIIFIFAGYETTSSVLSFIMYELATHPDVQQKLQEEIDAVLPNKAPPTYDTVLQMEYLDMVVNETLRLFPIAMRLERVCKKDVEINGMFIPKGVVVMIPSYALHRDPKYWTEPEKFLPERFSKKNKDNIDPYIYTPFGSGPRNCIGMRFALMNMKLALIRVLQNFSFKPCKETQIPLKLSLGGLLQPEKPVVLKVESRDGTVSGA
Apoptosis regulator Bcl-2 (Homo sapiens), sequence (P10415 whole entry, looked up): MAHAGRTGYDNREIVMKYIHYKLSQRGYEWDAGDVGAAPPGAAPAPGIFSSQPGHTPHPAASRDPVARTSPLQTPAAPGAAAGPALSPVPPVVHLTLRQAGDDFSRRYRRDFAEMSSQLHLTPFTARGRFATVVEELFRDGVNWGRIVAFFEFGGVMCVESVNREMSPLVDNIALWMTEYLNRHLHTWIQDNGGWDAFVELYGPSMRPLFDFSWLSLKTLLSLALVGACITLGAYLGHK
Caspase-3 (Homo sapiens), sequence (P42574 whole entry, looked up): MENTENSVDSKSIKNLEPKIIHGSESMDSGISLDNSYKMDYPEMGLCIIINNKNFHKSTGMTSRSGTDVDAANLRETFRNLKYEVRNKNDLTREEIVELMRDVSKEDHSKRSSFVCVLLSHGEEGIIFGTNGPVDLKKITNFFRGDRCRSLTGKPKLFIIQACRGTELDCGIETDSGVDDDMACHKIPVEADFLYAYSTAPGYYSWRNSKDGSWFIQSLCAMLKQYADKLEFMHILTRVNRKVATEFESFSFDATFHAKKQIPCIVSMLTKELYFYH
Cytochrome P450 2C19 (Homo sapiens), sequence (P33261 whole entry, looked up): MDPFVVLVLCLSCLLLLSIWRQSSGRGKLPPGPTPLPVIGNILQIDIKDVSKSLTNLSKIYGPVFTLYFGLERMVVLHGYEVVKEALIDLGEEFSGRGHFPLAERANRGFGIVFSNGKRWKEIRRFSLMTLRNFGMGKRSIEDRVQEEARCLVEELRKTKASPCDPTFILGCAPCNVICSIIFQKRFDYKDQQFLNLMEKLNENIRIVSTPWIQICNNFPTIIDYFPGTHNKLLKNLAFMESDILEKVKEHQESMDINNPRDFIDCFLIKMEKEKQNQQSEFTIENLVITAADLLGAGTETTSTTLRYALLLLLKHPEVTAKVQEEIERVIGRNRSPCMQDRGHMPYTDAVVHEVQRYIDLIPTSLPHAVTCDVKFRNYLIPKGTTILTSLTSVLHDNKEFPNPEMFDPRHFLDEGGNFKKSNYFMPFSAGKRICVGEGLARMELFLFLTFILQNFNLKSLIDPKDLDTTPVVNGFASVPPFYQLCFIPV
Cytochrome P450 3A7 (Homo sapiens), sequence (P24462 whole entry, looked up): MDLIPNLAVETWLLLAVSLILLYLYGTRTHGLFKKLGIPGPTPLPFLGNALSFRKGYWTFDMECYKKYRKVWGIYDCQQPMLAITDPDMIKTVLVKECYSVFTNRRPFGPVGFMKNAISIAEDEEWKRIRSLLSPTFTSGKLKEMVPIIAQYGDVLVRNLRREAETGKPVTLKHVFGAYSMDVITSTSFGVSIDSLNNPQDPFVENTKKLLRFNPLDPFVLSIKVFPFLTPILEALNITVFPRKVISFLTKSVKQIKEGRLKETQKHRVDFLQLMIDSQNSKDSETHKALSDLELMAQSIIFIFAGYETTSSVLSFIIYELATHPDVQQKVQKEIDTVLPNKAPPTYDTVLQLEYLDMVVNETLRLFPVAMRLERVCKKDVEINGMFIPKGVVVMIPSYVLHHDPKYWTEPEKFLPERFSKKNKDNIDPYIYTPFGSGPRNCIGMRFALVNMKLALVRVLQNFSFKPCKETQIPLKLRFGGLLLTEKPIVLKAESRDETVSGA

Take `O=C(CCCCCCCCc1cccnc1)N1CCC(C=C(c2ccccc2)c2ccccc2)CC1`: the AC50 in assay [1] was 29.6 µM (active); in assay [2], 16.6 µM (active); in assay [4], 61.9 µM (active); in assay [6] it was 17 µM (active); in [8] it was 12.3 µM (active); in assay [9], 34.9 µM (active). Besides, the AC50 in assay [10] was 29.7 µM (active); in [11], 31.2 µM (active); in [12], 14.1 µM (active); in assay [13] it was 12.6 µM (active); in assay [14] it was 32 µM (active); in [15], 22.1 µM (active). Besides, the AC50 is 12.2 µM (active) in assay [17] and 13.1 µM (active) in [18]. Besides, the molecule was classed as inactive in assay [3], in [5], in assay [7], in assay [16] and in assay [19].
In the case of `CCCCC(CC)COC(=O)c1ccc(C(=O)OCC(CC)CCCC)cc1` (centres undefined), the outcome in assay [1], in assay [2], in [3], in assay [4], in assay [5] and in assay [6] was inactive. The outcome in assay [7], in [8], in [9], in [10], in assay [12] and in [13] was inactive. Further, the result in [14], in assay [15], in [16], in assay [17], in [18] and in [19] was inactive.
As to `C=CCCCCCCCCC(=O)O`, the result in assay [1], in [2], in assay [3], in [4], in [5] and in assay [7] was inactive. Further, the molecule was classed as inactive in assay [8], in [9], in assay [10], in assay [11], in assay [12] and in assay [13]. Also, the outcome in assay [14], in [15], in assay [16], in assay [17], in assay [18] and in [19] was inactive. The AC50 in assay [6] is 50 µM (active).
As to `CC[C@H]1CC[C@H](NCc2cc3c(cc2OC)[C@H]2C[C@H]2C(=O)N3C)[C@H](c2ccccc2)N1`, the result in [1], in [2], in assay [3], in assay [4], in [5] and in assay [7] was inactive. The result in assay [11], in assay [16], in assay [17] and in assay [18] was inactive. For the same molecule, the AC50 in assay [6] was 33.8 µM (active); in assay [8], 11.7 µM (active); in [9] it was 10.8 µM (active); in assay [10] it was 11.1 µM (active); in [12], 50 µM (active); in [13] it was 81.8 µM (active). Besides, the AC50 in [14] is 14.2 µM (active); in assay [15], 50 µM (active); in assay [19] it was 8.34 µM (active).
As to `CCCCCCCCCCCCCCCO`, the outcome in assay [1], in [2], in assay [3], in assay [4], in assay [5] and in assay [6] was inactive. The molecule was called inactive in assay [7], in [8], in assay [9], in assay [10], in [11] and in assay [12]. Besides, the molecule was called inactive in [13], in assay [14], in [15], in assay [16], in [17] and in assay [18]. The result in [19] was inactive.
